# The full data set covers some 8,800 targets. This sample favours those with a hit. About 0.5% of all pairs of compound and target were hits. Values without a mark were called inactive.
# Compound: CNC(=O)c1ccc(Nc2ncc(C(F)(F)F)c(NCc3nccnc3N(C)S(C)(=O)=O)n2)cc1 [defactinib]
# Test: log2 fold change, soluble protein after heating vs DMSO (PISA); higher = thermal stabilisation; K562 lysate, 10 uM; active = over 0.2 and 3.5 SD of the protein, either way, in both replicates (recomputed)
# How it was run: (§1)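 Soluble protein was defined as the supernatant remaining after 21,000xg for 90 min, following pooling of heated aliquots and adjustment to 0.5% NP-40 at 4°C. Before that, crude K562 extract at 1 mg/mL protein in PBS pH 7.4 with 1 mM MgCl2 was treated with 10 μM compound for 30 min and heated for 3 min across 48°C-58°C. Quantification used TMTpro 16plex LC-MS/MS with channel sums equalised, and values are log-two fold changes in thermal stability relative to solvent controls from duplicates.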
# Sequence of UniProt P21953 (P21953 whole entry, looked up): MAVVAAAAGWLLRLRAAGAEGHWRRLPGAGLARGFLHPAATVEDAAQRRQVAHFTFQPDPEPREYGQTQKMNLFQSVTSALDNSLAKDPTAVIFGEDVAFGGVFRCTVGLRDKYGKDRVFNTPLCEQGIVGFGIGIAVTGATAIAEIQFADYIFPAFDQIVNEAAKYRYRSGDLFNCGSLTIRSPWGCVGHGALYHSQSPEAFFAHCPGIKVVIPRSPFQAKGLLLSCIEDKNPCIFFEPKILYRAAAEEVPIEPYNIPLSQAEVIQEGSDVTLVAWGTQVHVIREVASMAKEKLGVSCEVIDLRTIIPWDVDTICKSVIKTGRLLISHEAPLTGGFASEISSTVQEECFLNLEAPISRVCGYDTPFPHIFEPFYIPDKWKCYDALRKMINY
# Sequence of UniProt O60826 (O60826 whole entry, looked up): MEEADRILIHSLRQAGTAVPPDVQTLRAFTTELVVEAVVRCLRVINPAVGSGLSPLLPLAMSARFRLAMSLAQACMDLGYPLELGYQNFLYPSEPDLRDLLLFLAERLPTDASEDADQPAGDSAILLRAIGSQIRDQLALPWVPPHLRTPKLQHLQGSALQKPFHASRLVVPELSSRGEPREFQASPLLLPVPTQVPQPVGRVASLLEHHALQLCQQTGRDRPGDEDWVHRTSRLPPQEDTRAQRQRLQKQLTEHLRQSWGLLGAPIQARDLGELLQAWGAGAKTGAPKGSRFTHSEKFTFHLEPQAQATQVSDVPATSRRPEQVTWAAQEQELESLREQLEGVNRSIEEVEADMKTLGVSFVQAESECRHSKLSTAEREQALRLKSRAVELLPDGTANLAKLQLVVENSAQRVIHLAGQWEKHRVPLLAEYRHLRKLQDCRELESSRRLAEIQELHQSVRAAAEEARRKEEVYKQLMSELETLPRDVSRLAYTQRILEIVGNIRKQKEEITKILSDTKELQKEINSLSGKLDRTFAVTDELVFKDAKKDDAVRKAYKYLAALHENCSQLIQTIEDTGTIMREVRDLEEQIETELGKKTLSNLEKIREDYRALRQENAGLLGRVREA
# Sequence of UniProt Q7L2Z9 (Q7L2Z9 whole entry, looked up): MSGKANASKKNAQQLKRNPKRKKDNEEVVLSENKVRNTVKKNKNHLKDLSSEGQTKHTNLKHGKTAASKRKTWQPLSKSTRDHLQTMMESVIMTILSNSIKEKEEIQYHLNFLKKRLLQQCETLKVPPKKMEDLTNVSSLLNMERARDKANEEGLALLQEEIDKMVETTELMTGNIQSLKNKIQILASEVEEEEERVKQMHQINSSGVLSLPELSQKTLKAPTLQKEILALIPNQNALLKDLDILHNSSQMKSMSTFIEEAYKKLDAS
# Sequence of UniProt P25440 (P25440 whole entry, looked up): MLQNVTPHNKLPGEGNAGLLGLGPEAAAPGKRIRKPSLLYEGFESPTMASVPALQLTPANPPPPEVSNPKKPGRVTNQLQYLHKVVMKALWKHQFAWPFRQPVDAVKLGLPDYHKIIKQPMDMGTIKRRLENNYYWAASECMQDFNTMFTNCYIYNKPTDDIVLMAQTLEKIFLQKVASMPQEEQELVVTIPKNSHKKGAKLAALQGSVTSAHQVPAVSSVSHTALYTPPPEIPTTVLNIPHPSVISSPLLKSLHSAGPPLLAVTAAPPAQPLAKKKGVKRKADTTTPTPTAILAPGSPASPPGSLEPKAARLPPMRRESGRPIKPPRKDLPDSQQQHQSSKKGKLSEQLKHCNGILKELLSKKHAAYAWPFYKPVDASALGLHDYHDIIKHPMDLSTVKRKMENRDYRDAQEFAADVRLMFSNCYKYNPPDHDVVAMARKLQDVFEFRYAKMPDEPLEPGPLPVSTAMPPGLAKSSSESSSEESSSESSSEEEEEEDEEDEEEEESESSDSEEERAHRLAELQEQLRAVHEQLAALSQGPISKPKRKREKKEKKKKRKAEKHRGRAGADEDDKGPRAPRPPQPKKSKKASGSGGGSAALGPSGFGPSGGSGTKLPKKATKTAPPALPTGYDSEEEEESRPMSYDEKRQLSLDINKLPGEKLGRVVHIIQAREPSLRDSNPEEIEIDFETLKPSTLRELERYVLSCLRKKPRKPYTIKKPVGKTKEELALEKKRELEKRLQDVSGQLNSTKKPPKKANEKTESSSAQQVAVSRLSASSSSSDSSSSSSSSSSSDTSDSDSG
# Sequence of UniProt Q8N4J0 (Q8N4J0 whole entry, looked up): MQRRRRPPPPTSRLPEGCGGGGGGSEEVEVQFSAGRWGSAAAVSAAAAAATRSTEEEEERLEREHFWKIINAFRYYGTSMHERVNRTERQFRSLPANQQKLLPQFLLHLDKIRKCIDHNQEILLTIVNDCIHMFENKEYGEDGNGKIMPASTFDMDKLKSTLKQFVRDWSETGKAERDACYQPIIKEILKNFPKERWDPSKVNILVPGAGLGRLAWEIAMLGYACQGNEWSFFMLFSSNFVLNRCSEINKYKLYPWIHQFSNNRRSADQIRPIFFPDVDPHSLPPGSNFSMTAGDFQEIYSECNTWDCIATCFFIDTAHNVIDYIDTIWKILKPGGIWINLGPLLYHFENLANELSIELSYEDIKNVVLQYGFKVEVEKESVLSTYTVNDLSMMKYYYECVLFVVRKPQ
# Sequence of UniProt Q86YS7 (Q86YS7 whole entry, looked up): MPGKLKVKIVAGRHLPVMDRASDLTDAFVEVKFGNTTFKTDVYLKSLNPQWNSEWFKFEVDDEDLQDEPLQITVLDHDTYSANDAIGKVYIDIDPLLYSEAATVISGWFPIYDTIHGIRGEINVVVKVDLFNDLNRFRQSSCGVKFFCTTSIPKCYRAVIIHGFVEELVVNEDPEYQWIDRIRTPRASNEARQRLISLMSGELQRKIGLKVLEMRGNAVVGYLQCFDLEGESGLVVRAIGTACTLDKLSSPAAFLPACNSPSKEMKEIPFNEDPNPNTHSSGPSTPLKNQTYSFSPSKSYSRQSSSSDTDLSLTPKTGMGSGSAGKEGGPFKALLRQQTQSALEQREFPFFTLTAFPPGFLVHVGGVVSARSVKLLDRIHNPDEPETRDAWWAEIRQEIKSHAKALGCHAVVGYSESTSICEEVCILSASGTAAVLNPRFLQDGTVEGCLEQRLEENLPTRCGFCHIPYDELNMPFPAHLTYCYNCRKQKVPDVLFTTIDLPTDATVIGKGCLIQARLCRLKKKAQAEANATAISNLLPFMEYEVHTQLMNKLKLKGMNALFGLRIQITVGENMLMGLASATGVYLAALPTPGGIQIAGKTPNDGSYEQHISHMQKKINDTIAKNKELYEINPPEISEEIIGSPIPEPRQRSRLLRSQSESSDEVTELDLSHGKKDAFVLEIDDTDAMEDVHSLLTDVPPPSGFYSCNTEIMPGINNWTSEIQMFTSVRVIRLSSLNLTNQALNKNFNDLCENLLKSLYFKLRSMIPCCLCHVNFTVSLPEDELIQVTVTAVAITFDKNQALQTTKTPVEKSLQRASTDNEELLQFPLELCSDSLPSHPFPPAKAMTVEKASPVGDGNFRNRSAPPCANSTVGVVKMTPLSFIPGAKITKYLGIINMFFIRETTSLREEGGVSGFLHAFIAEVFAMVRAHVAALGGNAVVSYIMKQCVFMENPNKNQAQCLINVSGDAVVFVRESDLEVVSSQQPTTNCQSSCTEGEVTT
# Sequence of UniProt Q8N4Q1 (Q8N4Q1 whole entry, looked up): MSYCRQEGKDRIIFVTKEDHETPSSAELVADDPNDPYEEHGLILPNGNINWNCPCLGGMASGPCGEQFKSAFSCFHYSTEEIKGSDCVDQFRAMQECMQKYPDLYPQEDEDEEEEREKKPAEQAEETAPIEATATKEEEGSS
# Sequence of UniProt Q9UL45 (Q9UL45 whole entry, looked up): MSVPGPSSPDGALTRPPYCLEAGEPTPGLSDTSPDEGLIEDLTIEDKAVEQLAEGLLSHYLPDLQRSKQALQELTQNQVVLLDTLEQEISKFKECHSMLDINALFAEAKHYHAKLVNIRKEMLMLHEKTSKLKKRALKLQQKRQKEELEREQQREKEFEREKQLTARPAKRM
# Sequence of UniProt P04632 (P04632 whole entry, looked up): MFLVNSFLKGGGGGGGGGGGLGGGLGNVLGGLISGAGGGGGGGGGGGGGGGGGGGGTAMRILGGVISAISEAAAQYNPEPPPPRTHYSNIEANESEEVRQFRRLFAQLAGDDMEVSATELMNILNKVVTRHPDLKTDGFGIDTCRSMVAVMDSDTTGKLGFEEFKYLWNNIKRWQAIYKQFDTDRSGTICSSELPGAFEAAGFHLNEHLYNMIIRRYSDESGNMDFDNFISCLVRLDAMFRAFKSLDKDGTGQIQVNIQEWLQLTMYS
# Sequence of UniProt Q6P4E1 (Q6P4E1 whole entry, looked up): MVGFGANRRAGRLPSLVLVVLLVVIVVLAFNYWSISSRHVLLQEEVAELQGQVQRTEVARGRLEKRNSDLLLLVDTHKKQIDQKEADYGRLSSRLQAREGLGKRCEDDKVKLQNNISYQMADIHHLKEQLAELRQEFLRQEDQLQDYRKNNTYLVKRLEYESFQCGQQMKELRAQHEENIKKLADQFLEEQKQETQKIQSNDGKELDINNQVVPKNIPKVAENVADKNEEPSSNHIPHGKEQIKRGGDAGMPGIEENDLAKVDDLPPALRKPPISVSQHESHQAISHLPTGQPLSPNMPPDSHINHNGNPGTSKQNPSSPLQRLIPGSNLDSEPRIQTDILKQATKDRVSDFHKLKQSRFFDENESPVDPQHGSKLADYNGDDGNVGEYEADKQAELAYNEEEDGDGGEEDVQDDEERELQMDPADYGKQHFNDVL
# Sequence of UniProt Q8WUX2 (Q8WUX2 whole entry, looked up): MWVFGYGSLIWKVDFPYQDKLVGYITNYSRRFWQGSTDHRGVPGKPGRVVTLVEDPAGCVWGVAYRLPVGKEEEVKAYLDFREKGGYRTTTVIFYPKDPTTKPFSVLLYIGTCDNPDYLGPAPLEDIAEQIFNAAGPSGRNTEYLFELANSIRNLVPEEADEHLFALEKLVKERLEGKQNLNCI
# Sequence of UniProt P08962 (P08962 whole entry, looked up): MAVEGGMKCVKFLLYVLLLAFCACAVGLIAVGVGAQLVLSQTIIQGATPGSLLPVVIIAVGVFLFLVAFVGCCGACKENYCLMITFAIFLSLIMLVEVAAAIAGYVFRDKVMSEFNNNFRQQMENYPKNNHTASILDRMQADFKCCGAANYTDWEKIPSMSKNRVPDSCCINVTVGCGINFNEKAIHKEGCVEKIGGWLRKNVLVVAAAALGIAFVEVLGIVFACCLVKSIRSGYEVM
row,Target,log2 fold change
1,CEBPZOS (UniProt A8MTT3),0.075
2,CDKN1C (UniProt P49918),-0.186
3,BCKDHB (UniProt P21953),-0.008
4,CD80 (UniProt P33681),-0.085
5,BNIP1 (UniProt Q12981),0
6,CCNK isoform 4 (UniProt O75909),-0.011
7,CBX5 (UniProt P45973),-0.011
8,BCORL1 isoform 3 (UniProt Q5H9F3),-0.213
9,C18orf32 (UniProt Q8TCD1),0.144
10,BRD2 isoform 2 (UniProt P25440),-0.187
11,CDK5 (UniProt Q00535),0.654 (active)
12,CEP120 (UniProt Q8N960),-0.025
13,BLOC1S6 (UniProt Q9UL45),0.014
14,BMS1 (UniProt Q14692),0.053
15,ATR (UniProt Q13535),-0.07
16,CARNMT1 (UniProt Q8N4J0),-0.03
17,CDC7 (UniProt O00311),0.007
18,CARD11 (UniProt Q9BXL7),-0.005
19,BRAF (UniProt P15056),0.067

row,Target,log2 fold change
1,BRD4 (UniProt O60885),-0.05
2,CAPNS1 (UniProt P04632),0.027
3,CDC25C (UniProt P30307),0.067
4,CASC4 (UniProt Q6P4E1),-0.064
5,CCNB1 (UniProt P14635),-0.117
6,BTAF1 (UniProt O14981),-0.013
7,CCDC51 (UniProt Q96ER9),0.008
8,ATM (UniProt Q13315),0.105
9,CDC42BPA isoform 6 (UniProt Q5VT25),-0.002
10,CDK11B (UniProt P21127),-0.013
11,CENPQ (UniProt Q7L2Z9),-0.085
12,CEPT1 (UniProt Q9Y6K0),0
13,CD63 (UniProt P08962),0.089
14,CHAC2 (UniProt Q8WUX2),0.028
15,C3 (UniProt P01024),0.01
16,CHCHD4 isoform 2 (UniProt Q8N4Q1),-0.044
17,CHD1L (UniProt Q86WJ1),-0.001
18,CCDC22 (UniProt O60826),-0.03
19,C2CD5 isoform 3 (UniProt Q86YS7),-0.002

# Compound: CNc1nc(-c2ccc3c(N)n[nH]c3c2)cc(N2C[C@@H](C(=O)NC3CCCCC3)CC[C@H]2C)n1
# Test: as above
# How it was run: as §1
row,Target,log2 fold change
1,CEBPZOS (UniProt A8MTT3),-0.055
2,CDKN1C (UniProt P49918),-0.067
3,BCKDHB (UniProt P21953),-0.031
4,CD80 (UniProt P33681),0.11
5,BNIP1 (UniProt Q12981),-0.014
6,CCNK isoform 4 (UniProt O75909),0.009
7,CBX5 (UniProt P45973),0.021
8,BCORL1 isoform 3 (UniProt Q5H9F3),0.113
9,C18orf32 (UniProt Q8TCD1),0
10,BRD2 isoform 2 (UniProt P25440),0.068
11,CDK5 (UniProt Q00535),-0.032
12,CEP120 (UniProt Q8N960),0.273
13,BLOC1S6 (UniProt Q9UL45),0.082
14,BMS1 (UniProt Q14692),0.007
15,ATR (UniProt Q13535),-0.001
16,CARNMT1 (UniProt Q8N4J0),-0.021
17,CDC7 (UniProt O00311),0.042
18,CARD11 (UniProt Q9BXL7),-0.029
19,BRAF (UniProt P15056),-0.016

row,Target,log2 fold change
1,BRD4 (UniProt O60885),0.036
2,CAPNS1 (UniProt P04632),-0.005
3,CDC25C (UniProt P30307),-0.073
4,CASC4 (UniProt Q6P4E1),-0.044
5,CCNB1 (UniProt P14635),0.028
6,BTAF1 (UniProt O14981),0
7,CCDC51 (UniProt Q96ER9),0.038
8,ATM (UniProt Q13315),-0.005
9,CDC42BPA isoform 6 (UniProt Q5VT25),-0.065
10,CDK11B (UniProt P21127),0.019
11,CENPQ (UniProt Q7L2Z9),0.055
12,CEPT1 (UniProt Q9Y6K0),-0.051
13,CD63 (UniProt P08962),-0.101
14,CHAC2 (UniProt Q8WUX2),0.019
15,C3 (UniProt P01024),0.008
16,CHCHD4 isoform 2 (UniProt Q8N4Q1),0.045
17,CHD1L (UniProt Q86WJ1),-0.025
18,CCDC22 (UniProt O60826),0.009
19,C2CD5 isoform 3 (UniProt Q86YS7),0.01

# From the supplement of paper PMC10849652
